The values below are quoted from earlier work in PubChem BioAssay AID977610.

One may read the Ki as a dissociation constant, usually derived from enzyme kinetics or from competition with a known ligand.

The whole screen tested about 3,600 compounds, of which about 3,600 (100%) were called active. The limit is not given here; nearly all actives have Ki up to about 18000 µM. So high a share suggests a set chosen from earlier hits. The list shows a part of the results.

The nature of this series: PubChem AID 977610. The note with it: PDB protein-ligand complexes, literature Ki.

For the compound `C[C@@H](O[P+](O)(O)O)C(=O)O`, the Ki (protein: PHOSPHO-2-DEHYDRO-3-DEOXYHEPTONATE ALDOLASE DAH7PS, PDB entry 4umb) is 99 µM (active).

For the compound `C[C@H](O[P+](O)(O)O)C(=O)O`, the Ki (protein: PHOSPHO-2-DEHYDRO-3-DEOXYHEPTONATE ALDOLASE DAH7PS, PDB entry 4umc) is 360 µM (active).

Turning to H-NSRYPTSII-OH, the Ki (protein: CFTR Associated Ligand (CAL) PDZ domain, PDB entry 4jok) was 85.3 µM (active).

Take H-SRVPTSII-OH: the Ki (protein: CFTR Associated Ligand (CAL) PDZ domain, PDB entry 4jog) is 190 µM (active).

H-RLPTSII-OH: the Ki (protein: CFTR Associated Ligand (CAL) PDZ domain, PDB entry 4jof) was 68 µM (active).

As for H-SRFPTSII-OH, the Ki (protein: CFTR Associated Ligand (CAL) domain, PDB entry 4joj) was 110 µM (active).

With `CC(C)(C)NC(=O)[C@@]1(c2c(C(=O)O)[nH]c3cc(Cl)ccc23)N2C(=O)[C@]21c1ccc(OCc2ccc(Cl)cc2)cc1`, the Ki (protein: E3 ubiquitin-protein ligase Mdm2, PDB entry 4mdn) was 0.6 µM (active).

Regarding `CC(C)(C)NC(=O)[C@@H]1C[C@@H]2CCCC[C@@H]2CN1C[C@@H](O)[C@H](C[C@@H]1C=CCCC1)NC(=O)[C@H](CC(N)=O)NC(=O)C1=CCc2ccccc2N1`, the Ki (protein: Protease PRG48T/L89M, PDB entry 4qgi) is 125 µM (active).

As for `Nc1nc2c(ncn2CC(COC[P+](O)(O)O)COC[P+](O)(O)O)c(=O)[nH]1`, where the note is “protein: hypoxanthine-guanine phosphoribosyltransferase, PDB entry 4ijq”, the Ki is 0.03 µM (active).

For the compound `Nc1nc2c(ncn2[C@H]2CN(C(=O)C[P+](O)(O)O)C[C@H]2O)c(=O)[nH]1`, the Ki (protein: Xanthine phosphoribosyltransferase, E. coli XGPRT, PDB entry 4jls) was 2.2 µM (active).

As for `Nc1nc2c(ncn2[C@H]2CCN(C(=O)C[P+](O)(O)O)C2)c(=O)[nH]1`, for the setting “protein: Xanthine phosphoribosyltransferase, E. coli XGPRT, PDB entry 4jit”, the Ki was 0.23 µM (active).

With `O=C(O)CC1(CC(=O)N2CCN(C(c3ccccc3)c3ccccc3)CC2)CCCC1`, the Ki (protein: Dehydrosqualene synthase, PDB entry 3tfn) was 0.27 µM (active).

Regarding `CO[C@H]1CC[C@H](OC)[C@@H](NC(=O)CN2CCN(Cc3ccc4c(c3)OCO4)CC2)C1`, the Ki (protein: E. coli beta-Glucuronidase, PDB entry 4jhz) is 0.957 µM (active).

`NCCCC[C@H](NC(=O)Cc1ccc(Cl)c(Cl)c1)C(=O)N[C@@H](CCCCN)C(=O)NCC1CCC(NC(N)N)CC1` (stereo partly drawn): the Ki (protein: SERINE PROTEASE SUBUNIT NS2B, SERINE PROTEASE NS3, PDB entry 2yol) was 0.13 µM (active).

For `Cn1nc(N)c2c[n+]([C@@H]3O[C@H](CO[P+](O)(O)O)[C@@H](O)[C@H]3O)c3nc[nH]c1c23`, the Ki (protein: Deoxyribonucleoside 5'-monophosphate N-glycosidase (D69N mutation), PDB entry 4fyh) is 14 µM (active).

With `N#Cc1cccc(Cn2cc(NC(=O)c3n[nH]c4ccccc34)cn2)c1`, the Ki (protein: Tyrosine-protein kinase ITK, PDB entry 4pp9) was 0.043 µM (active).

Turning to `CCc1[nH]c2nc(Oc3cncnc3)nc(N3C[C@@H]4C(N)[C@@H]4C3)c2c1Cl` (stereo partly drawn), the Ki (protein: DNA gyrase subunit B, PDB entry 4gee) is 0.001 µM (active).

On to `COc1ccc(OCCN2C[C@H]([C@H](O)CO)[C@H]3CCC[C@@H](C2=O)N3S(=O)(=O)c2cc(Cl)cc(Cl)c2)cc1OC`, for which the Ki (protein: Peptidyl-prolyl cis-trans isomerase FKBP51, PDB entry 4w9p) is 0.016 µM (active).

As for `COc1ccc(OCCN2C[C@H]([C@@H](O)CO)[C@H]3CCC[C@@H](C2=O)N3S(=O)(=O)c2cc(Cl)cc(Cl)c2)cc1OC`, the Ki (protein: Peptidyl-prolyl cis-trans isomerase FKBP51, PDB entry 4w9o) is 0.017 µM (active).

As to `O=C(O)c1cc2[nH]c3ccccc3c2cc1Cl`, the Ki (protein: E. coli sliding clamp, DNA polymerase III subunit beta, PDB entry 4n99) was 216 µM (active).

In the case of `Cc1ccc(CSc2nc3c(c(=O)[nH]2)CCC3)cc1`, the Ki (protein: Matrix metalloproteinase-13, PDB entry 4l19) is 0.8 µM (active).

Turning to `N#C[C@H]1CC(=O)NC(=O)N1[C@@H]1O[C@H](CO[P+](O)(O)O)[C@@H](O)[C@H]1O`, the Ki (protein: Mt orotidine 5'-monophosphate decarboxylase (OMPDC) K72A mutant, PDB entry 2zz2) was 29 µM (active).

In the case of `O=c1ccn([C@@H]2O[C@H](CO)[C@@H](O)[C@H](O)[C@H]2O)c(=O)[nH]1`, under “protein: Glycogen phosphorylase, muscle form, PDB entry 3t3d”, the Ki is 12.4 µM (active).

With `Cc1cc(=O)[nH]c(=O)n1[C@@H]1O[C@H](CO[P+](O)(O)O)[C@@H](O)[C@H]1O`, the Ki (protein: Orotidine 5'-phosphate decarboxylase, PDB entry 3wjw) was 134 µM (active).

`O=c1ccn([C@@H]2O[C@H](CO)[C@@H](O[P+](O)(O)O)[C@H]2O)c(=O)[nH]1`: the Ki (protein: bovine seminal ribonuclease, PDB entry 1n3z) is 63.2 µM (active).

For `O=c1cnn([C@@H]2O[C@H](CO[P+](O)(O)O)[C@@H](O)[C@H]2O)c(=O)[nH]1`, the Ki reads like this: (protein: Methanothermobacter thermautotrophicus ODCase mutant K42A, PDB entry 1km3) 12.4 µM (active); (protein: orotidine 5'-monophosphate decarboxylase from Saccharomyces cerevisiae (D91N), PDB entry 3gdt) 0.064 µM (active).

`O=c1ccn([C@@H]2O[C@H](CO[P+](O)(O)O)[C@@H](O)[C@H]2O)c(=O)[nH]1`: the Ki was 220 µM (active) (protein: D312N mutant of human orotidyl-5'-monophosphate decarboxylase, PDB entry 3ex6); 330 µM (active) (protein: Mt orotidine 5'-monophosphate decarboxylase (OMPDC), PDB entry 3g1d); 210 µM (active) (protein: orotidine 5'-monophosphate decarboxylase from P.falciparum, PDB entry 2za3).

For `CC(C)(C)C(=O)N[C@@H](C(=O)NO)c1ccc(-n2cccn2)cc1`, for the setting “protein: M1 family aminopeptidase A-M1, PDB entry 4r5v”, the Ki was 0.7 µM (active).

As to `CC(C)(C)OC(=O)N[C@H](C(=O)NO)c1ccc(-n2cccn2)cc1`, the Ki was 0.8 µM (active) (protein: M1 family aminopeptidase A-M1, PDB entry 4r5t) and 0.03 µM (active) (protein: M17 leucyl aminopeptidase A-M17, PDB entry 4r6t).
